Source: PubChem (NMMLSC)
RPL19A-GFP yeast = yeast TOR pathway RPL19A-GFP modulation; S. cerevisiae RPL19A-GFP strain, flow cytometry, 3 h; hits give low values; percent response vs DMSO, % at 10 µM; 330,000 compounds, 0.3% hits; AID 2025;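 active = percent response vs DMSO below 50%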;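 note: median channel GFP fluorescence of the barcoded RPL19A-GFP strain; ratio of sample median GFP to plate DMSO average so 100% = DMSO; lower means less RPL19A-GFP as with rapamycin TOR inhibition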
MEP2-GFP yeast = modulators of TOR pathway MEP2-GFP in S. cerevisiae; S. cerevisiae MEP2-GFP strain, flow cytometry GFP, 3 h; 100% = DMSO control level; GFP response vs DMSO, % at 10 µM; 330,000 compounds, 0.51% hits; AID 2016;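 active = GFP response versus DMSO above a set limit, roughly screen mean plus 3 SD, cut at about 180% in these data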;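 note: median GFP fluorescence of the barcode-gated MEP2-GFP cells per well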
AGP1 TOR yeast = alters AGP1-GFP fluorescence in TOR pathway yeast screen; 320,000 compounds, 0.02% hits; GFP response vs DMSO, % at 10 µM; AID 2066; S. cerevisiae AGP1-GFP multiplex flow cytometry, 3 h; GFP as percent of DMSO wells;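 active = GFP response relative to DMSO above a set limit, near screen average plus 3 SD, cut at about 150% in these data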;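 note: median GFP channel fluorescence of the gated AGP1 strain per well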
LAP4-GFP MLPCN = alters LAP4-GFP fluorescence in TOR pathway yeast screen; GFP response vs DMSO, % at 10 µM; 320,000 compounds, 0.34% hits; S. cerevisiae LAP4-GFP multiplex, flow cytometry GFP, 3 h; median GFP as percent of DMSO wells; AID 2023;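 active = GFP response vs DMSO above a set limit, about the screen mean plus 3 SD, cut at about 150% in these data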
CIT2 TOR yeast = modulators of TOR pathway CIT2-GFP in S. cerevisiae. S. cerevisiae CIT2-GFP strain, flow cytometry, 3 h; 100 means same as DMSO wells. GFP response vs DMSO, % at 10 µM. 320,000 compounds, 0.065% hits;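 active = GFP response relative to DMSO above a set limit, near the screen mean plus 3 SD, cut at about 150% in these data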;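 note: ratio of well median GFP fluorescence to mean of DMSO wells on the plate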
Efflux pump mplx = antifungal efflux pump inhibition, Nile Red retention; inhibition, % at 10 µM; AID 485275; S. cerevisiae Candida pump triplex; 330,000 compounds, 0.44% hits;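 active = plate passing quality check with inhibition over a set limit, or well fluorescence over plate mean plus 4 SD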;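 note: Nile Red retained in pooled yeast measured as flow cytometry median fluorescence; 0% = buffer negative control and 100% = Enniatin B positive control; higher means more Nile Red kept so more efflux inhibition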
Cmpd fluor yeast = compound fluorescence in yeast efflux pump counter-screen. shares compounds with Efflux pump mplx. fluorescence ratio to DMSO, % at 10 µM. 1,700 compounds, 4% hits. S. cerevisiae AD/pABC3, flow cytometry;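 active = fluorescence ratio to DMSO above its plate's cutoff, the plate mean ratio plus 5 SD, cut at about 210% in these data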;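 note: unstained yeast with no Nile Red so the signal is compound autofluorescence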
Mdr1 pump inh = inhibitors of Candida albicans Mdr1 efflux pump. AID 588518. shares compounds with Efflux pump mplx. inhibition, % at 10 µM. 1,700 compounds, 1% hits. S. cerevisiae AD/CaMDR1, Nile Red efflux, flow cytometry; in the data active = inhibition above about 26%;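 note: 0% = DMSO vehicle and 100% = reference inhibitor; higher means more Nile Red retained so more efflux inhibition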
Cdr2 pump inh = inhibitors of Candida albicans Cdr2 efflux pump | shares compounds with Efflux pump mplx | S. cerevisiae AD/CaCDR2, Nile Red retention, flow cytometry | Nile Red retention ratio vs DMSO, % at 10 µM | 1,700 compounds, 4% hits | AID 588520; in the data active = Nile Red retention ratio vs DMSO above about 190%;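 note: higher ratio means more blocking of Cdr2 efflux of the dye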
Cdr1 pump inh = inhibitors of Candida albicans Cdr1 efflux pump; S. cerevisiae AD/CaCDR1, Nile Red efflux, flow cytometry; 1,700 compounds, 1% hits; inhibition, % at 10 µM; shares compounds with Efflux pump mplx;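 active = inhibition above the screen-wide mean plus twice its standard deviation, cut at about 32% in these data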
* marks the source's active call; other numbers are inactive results; ? = inconclusive; · = not tested or not shown. Only some compounds are listed: those with a hit (about 1.3% of all), similar ones and a draw of the others.

SMILES	RPL19A-GFP yeast	MEP2-GFP yeast	AGP1 TOR yeast	LAP4-GFP MLPCN	CIT2 TOR yeast	Efflux pump mplx	Cmpd fluor yeast	Mdr1 pump inh	Cdr2 pump inh	Cdr1 pump inh
O=C(NC1CCCC1)C1CCN(S(=O)(=O)c2ccccc2)CC1	102.0	107.6	105.5	94.8	105.5	-0.1	·	·	·	·
Cc1nn(CCC(=O)NCc2ccc(OC(C)C)cc2)c(=O)c2nn(-c3ccccc3)c(C)c12	100.1	109.8	94.5	104.1	109.5	0.3	113.2	0.0	110.2	0.1
NS(=O)(=O)c1ccc(NC(=O)CN2CCc3ccccc3C2)cc1	94.6	98.5	102.6	129.6	94.5	0.1	·	·	·	·
CC1=C(C(=O)Nc2cc(C(=O)N3CCN(c4cccc(C)c4)C(C)C3)ccc2C)SCCO1 (stereo not given)	100.9	95.5	100.7	90.7	99.1	-0.1	·	·	·	·
COCCCNC(=O)CSc1nc2cc(S(=O)(=O)N3CCCCC3)ccc2o1	99.0	103.0	106.8	103.5	93.5	0.0	·	·	·	·
CCCCOc1ccc(N2CC(C(=O)NCCc3ccc(OC)c(OC)c3)CC2=O)cc1 (stereo not given)	97.5	98.8	102.4	107.7	95.8	0.3	·	·	·	·
O=C(NCC(c1cccs1)N1CCOCC1)C1CCN(S(=O)(=O)c2ccccc2C(F)(F)F)CC1 (stereo not given)	99.4	105.9	102.8	100.3	101.5	2.6	·	·	·	·
O=C(COC(=O)Cc1ccc(Cl)cc1)NCc1ccco1	102.2	103.8	100.7	93.4	103.2	0.0	·	·	·	·
CCCc1c(C)c2c(C)[nH]nc2oc1=O	86.7	97.8	·	91.7	86.2	0.1	·	·	·	·
CNC(=O)COC(=O)c1ccccc1NC(=O)c1ccco1	103.6	105.8	110.3	121.5	97.9	1.2*	98.6	-0.3	95.1	-0.3
COc1ccc(NS(=O)(=O)c2cc(NC(=O)c3cccnc3Cl)ccc2N2CCCC2)cc1	99.7	102.8	105.2	101.9	93.9	0.5*	116.4	-0.2	99.3	0.1
COc1cc(-c2noc(C)c2C#CC2(O)CCCCC2)cc(OC)c1OC	96.6	91.3	81.3	106.4	66.6	-0.1	·	·	·	·
CC(=O)OCCCNc1cc(Sc2ccc(C)cc2)c2nonc2c1[N+](=O)[O-]	?	94.2	87.6	93.4	98.8	12.7*	88.0	-0.2	102.9	0.5
CCN(CC)Cc1c(O)ccc2c(=O)c(-c3ccccc3)coc12	103.8	107.1	102.7	93.5	102.3	1.2*	93.3	-0.4	94.0	-0.1
CC(C)(C)OC(=O)NCCCCCNC(=O)c1nc[nH]c1C(=O)NCCCCCNC(=O)OC(C)(C)C	106.1	104.9	112.8	107.7	100.7	0.2	·	·	·	·
CCOc1ccc(C(=O)Nc2cccc(-c3nc4cccnc4o3)c2)cc1Cl	100.5	107.3	89.7	124.9	109.0	1.0*	113.2	0.1	114.4	-0.1
Cc1cc(C)c(S(=O)(=O)N2CCN(C(=O)c3cc4ccccc4oc3=O)CC2)c(C)c1	111.2	106.3	99.1	103.1	101.9	0.1	·	·	·	·
CSc1nc2ccc(NS(=O)(=O)c3ccc([N+](=O)[O-])cc3)cc2s1	89.3	89.8	102.0	101.0	92.7	0.1	·	·	·	·
CC(C)c1ccc(S(=O)(=O)Nc2ccc(O)c(Sc3ncn[nH]3)c2)cc1	107.3	98.6	91.0	82.1	91.5	-0.9	111.2	0.1	116.5	0.1
CN(C)C(=S)SCC(=O)Nc1ccc(Cl)cc1Cl	101.5	89.8	100.0	97.1	93.5	15.2*	97.8	-0.3	94.0	-0.1
Cc1ccc(/C=N/NC(=O)c2csc3c2CCCC3)cc1	98.2	91.7	98.0	117.9	91.4	-0.1	·	·	·	·
